SMILES strings stand for the structures. In all, about 300,000 compounds went through this assay and about 1,100 (0.37%) were called active. Many of the other results were omitted from the sample, so actives are more common in it than they were. Values without a mark were called inactive.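 Rule for the calls: active = inhibition past about -25% in most replicates, and total fluorescence under double the plate's negative control median (limit read from the data); inconclusive = replicates evenly split on the limit, or fluorescence at least double controls; inactive = too little inhibition in most replicates.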

This test deals with Zinc finger protein mex-5 (Caenorhabditis elegans) (UniProt Q9XUB2). Put plainly: MEX-5 zinc finger RNA-binding disruptors – biochemical, C. elegans, fluorescence polarization, MLPCN library, primary screen (AID 1832).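 Note: 0% = DMSO and -100% = 5 µM competing unlabeled TCR2 RNA.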 To be noted: MEX-5/FITC-TCR2 RNA binding, at 10 µM, stronger effect = lower value.
Zinc finger protein mex-5 (Caenorhabditis elegans), sequence (Q9XUB2 whole entry, looked up): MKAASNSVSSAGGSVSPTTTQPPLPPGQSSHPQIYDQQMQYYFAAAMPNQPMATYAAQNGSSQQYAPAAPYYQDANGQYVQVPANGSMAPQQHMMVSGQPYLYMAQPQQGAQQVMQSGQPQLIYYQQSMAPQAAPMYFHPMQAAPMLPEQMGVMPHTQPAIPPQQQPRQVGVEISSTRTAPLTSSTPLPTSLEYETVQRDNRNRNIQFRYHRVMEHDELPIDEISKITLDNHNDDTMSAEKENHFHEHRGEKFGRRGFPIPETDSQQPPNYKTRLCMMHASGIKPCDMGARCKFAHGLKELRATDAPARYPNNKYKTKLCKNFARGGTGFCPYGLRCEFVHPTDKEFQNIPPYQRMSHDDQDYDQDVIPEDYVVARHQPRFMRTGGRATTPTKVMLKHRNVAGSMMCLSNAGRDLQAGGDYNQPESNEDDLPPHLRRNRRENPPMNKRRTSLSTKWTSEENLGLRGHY
Turning to `Fc1ccc(/C=N/Nc2nc(-c3cccnc3)nc3ccccc23)cc1`, the activity score (negative = inhibition of binding) is 4.03%.

In the case of `COc1ccc(-c2n[nH]c3c2CN(C(=O)c2ccc(F)cc2)CC3)cc1`, the activity score (negative = inhibition of binding) is 0.485%.

Consider `COc1ccc(C(=O)O/N=C(\N)c2ccccn2)cc1[N+](=O)[O-]`, for which the activity score (negative = inhibition of binding) is -0.00548%.

With `COc1ccccc1OCCOc1ccc(/C=C2\C(=N)N3N=C(C)SC3=NC2=O)cc1`, the activity score (negative = inhibition of binding) is 0.998%.

Take `COc1ccc(-c2nc(CS(=O)CC(=O)NCc3ccccc3)c(C)o2)cc1OC` (centres undefined): the activity score (negative = inhibition of binding) was 2.34%.

On to `O=C(NCC1CCCO1)C1CCN(C2CCN(C(=O)C3CCCCC3)CC2)CC1` (centres undefined), for which the activity score (negative = inhibition of binding) was -0.223%.

Consider `COc1cc([C@H](Cc2ccccc2)NC(C)=O)oc(=O)c1`, for which the activity score (negative = inhibition of binding) is -29.7% (active).

For the compound `Cc1nnc(SCc2ccc(C(=O)c3ccc(Cl)cc3)o2)n1-c1ccccc1`, the activity score (negative = inhibition of binding) was -1.84%.

Consider `CCN(Cc1ccccc1)S(=O)(=O)c1cc2c3c(c1)CCN3C(=O)CC2`, for which the activity score (negative = inhibition of binding) is 1.24%.

For the compound `O=C(Nc1ccc(F)cc1)C(=O)c1cn(CC(=O)N2CCOCC2)c2ccccc12`, the activity score (negative = inhibition of binding) is -1.93%.

Regarding `COc1ccc(CCn2c(NN=C3CCCC3)nc3c2c(=O)[nH]c(=O)n3C)cc1`, the activity score (negative = inhibition of binding) was 1.31%.

Take `COc1ccc(C(=O)c2c(C)c(CCC#N)n3ccccc23)c(OC)c1`: the activity score (negative = inhibition of binding) is -2.13%.

As for `CC(=O)Nc1ccc(Nc2nc3c(S(=O)(=O)c4ccc(C)c(C)c4)nnn3c3ccccc23)cc1`, the activity score (negative = inhibition of binding) was -3.46%.

Consider `Cc1nc(CN(C)C(=O)CC2C(=O)NCCN2Cc2ccc(F)cc2)cs1` (centres undefined), for which the activity score (negative = inhibition of binding) was -3.2%.

Regarding `CC(=O)n1c(C=Nc2ccccc2)c(O)c2ccccc21`, the activity score (negative = inhibition of binding) was -52.6% (active).

Regarding `Cc1cccc(N=Nc2c(C)[nH]n(-c3ccccc3)c2=O)c1`, the activity score (negative = inhibition of binding) was -1.5%.

Take `Cc1ccoc1C(=O)Nc1cccc(Oc2ccccc2)c1`: the activity score (negative = inhibition of binding) is -2.34%.

As to `CC(C)NC(=S)Nc1cccc2cnccc12`, the activity score (negative = inhibition of binding) is 0.93%.

As to `CCOC(=O)c1sc2nc(C)[nH]c(=O)c2c1C`, the activity score (negative = inhibition of binding) was -1.49%.

As to `C/[N+]([O-])=C\c1ccc([N+](=O)[O-])o1`, the activity score (negative = inhibition of binding) was -3.97%.

As to `CC(C)CC(=O)c1c[nH]c(C(=O)NCc2ccccc2)c1`, the activity score (negative = inhibition of binding) was -0.164%.

Regarding `COc1ccc(C(=O)OCC(=O)NCC2CCCO2)cc1[N+](=O)[O-]` (centres undefined), the activity score (negative = inhibition of binding) is 0.621%.

Turning to `CSc1nc(C)nc(C2CC2)c1C#N`, the activity score (negative = inhibition of binding) was 0.165%.

As for `Cc1ccc(Cn2c(=N)c(S(=O)(=O)c3ccc(C)cc3)cc3c(=O)n4ccccc4nc32)cc1`, the activity score (negative = inhibition of binding) is 6.5%.

Consider `CN1C(=O)/C(=C/c2ccco2)SC1=Nc1cccc(C(=O)O)c1`, for which the activity score (negative = inhibition of binding) is -30.7% (active).

In the case of `O=C(COc1ccc(Cl)cc1Cl)N/N=C/c1ccccn1`, the activity score (negative = inhibition of binding) is 4.25%.

With `CCOc1ccc(C2=CC(c3ccccc3)n3ncnc3N2)cc1` (centres undefined), the activity score (negative = inhibition of binding) was 0.973%.

On to `COc1cc(/C=C2/C(=O)ON=C2C)ccc1OCc1cccc(F)c1`, for which the activity score (negative = inhibition of binding) was -9.55%.

On to `CCCn1nc(C(=O)NNC(=O)CSCC(=O)Nc2cc(C)on2)c2ccccc2c1=O`, for which the activity score (negative = inhibition of binding) is -9.23%.

In the case of `COC(=O)C1=C[C@@H](C(=O)OC)[C@@H]2C3=C(C(=O)[C@]2(C)NC(=O)c2ccccc2)[C@H](C)n2c(=O)n(C)c(=O)n2[C@@H]3C1`, the activity score (negative = inhibition of binding) was 0.374%.

Regarding `NC(=O)c1nsc(C(=O)N(CCCN2CCOCC2)C(C(=O)NC2CCCCC2)c2ccc(Cl)cc2)c1N` (centres undefined), the activity score (negative = inhibition of binding) was -0.973%.

`O=C(NCCCN1CCOCC1)C1CCCN(S(=O)(=O)N2CCCCC2)C1` (centres undefined): the activity score (negative = inhibition of binding) was 0.135%.

In the case of `CC(C)(C)N(Cc1ccccc1)C(=O)c1ccncc1`, the activity score (negative = inhibition of binding) was 0.0862%.

Take `COc1ccc(NC(=O)c2cn(-c3ccccc3)nc2SC)cc1`: the activity score (negative = inhibition of binding) was 2.01%.

For the compound `CN1C(=O)/C(=C\c2ccc(-c3ccccc3)o2)SC1=S`, the activity score (negative = inhibition of binding) is -2.67%.

Take `Brc1ccc(C2=CC(c3ccco3)n3ncnc3N2)cc1` (centres undefined): the activity score (negative = inhibition of binding) is -46.2% (active).

On to `CCn1c(=N)c(S(=O)(=O)c2ccc(F)cc2)cc2c(=O)n3ccccc3nc21`, for which the activity score (negative = inhibition of binding) was -29.2% (active).

As for `CC1(OC(=O)C2CCCC2)C(=O)C=C2C=C(c3ccc(C#N)cc3)OC=C2C1=O` (centres undefined), the activity score (negative = inhibition of binding) was -40% (active).

Turning to `CN1C(=O)c2cccc3c(N)ccc(c23)C1=O`, the activity score (negative = inhibition of binding) was -51.4% (active).

For the compound `CCN1CC=C2C(C#N)=C(N)C(C#N)(C#N)[C@H](c3ccoc3)[C@H]2C1`, the activity score (negative = inhibition of binding) is -84.8% (active).

In the case of `Cc1c(CN2CCCCC2)c(O)n(CCO)c(=O)c1C#N`, the activity score (negative = inhibition of binding) was -12.5%.

As to `CCOc1ccc(C(=O)NC2CCN(CC(=O)NCc3cccs3)CC2)cc1`, the activity score (negative = inhibition of binding) was -1.2%.

`COc1cc(C(=S)N2CCOCC2)cc(OC)c1OC(=O)c1ccc([N+](=O)[O-])cc1[N+](=O)[O-]`: the activity score (negative = inhibition of binding) was -2.68%.

Consider `COc1ccc(/C=C2\SC(=S)N(CCC(=O)Nc3cccc(C(=O)O)c3)C2=O)cc1OC`, for which the activity score (negative = inhibition of binding) was -1.23%.

Take `COc1ccccc1NC(=O)CCSc1nnc(-c2ccc(O)cc2)o1`: the activity score (negative = inhibition of binding) was -2.37%.

As for `COc1cc(/C=C2/C(=O)ON=C2C)ccc1OCc1ccccc1F`, the activity score (negative = inhibition of binding) is -63.3% (active).

As to `COC(=O)C1=C(C)Nc2ncnn2C1c1ccco1` (centres undefined), the activity score (negative = inhibition of binding) was 0.833%.

Regarding `COC(=O)NNC1=CC(=O)CC(C)(C)C1`, the activity score (negative = inhibition of binding) is -6.29%.

On to `O=c1[nH]c(CN2CCOCC2)nc2scc(-c3ccccc3)c12`, for which the activity score (negative = inhibition of binding) is 1.42%.

As for `COc1ccc(C(=O)/C=C/c2ccc(-c3ccccc3)cc2)cc1CSCC(=O)O`, the activity score (negative = inhibition of binding) was -31.8% (active).

`CCCn1c(O)c(CN2CCCC(C)C2)c(C)c(C#N)c1=O` (centres undefined): the activity score (negative = inhibition of binding) is -33.7% (active).

`COc1ccc(/C=C2\SC(=S)N(CCCC(=O)NC3CCCC3)C2=O)cc1OC`: the activity score (negative = inhibition of binding) was -48.2% (active).

As for `O=C1N/C(=C/c2cccn2-c2ccccc2)C(=O)N1c1cccc(Cl)c1`, the activity score (negative = inhibition of binding) is 3.72%.

With `CN1CCN(/N=C/c2ccc(-c3ccc([N+](=O)[O-])cc3)o2)CC1`, the activity score (negative = inhibition of binding) is 2.18%.

Turning to `CCN(Cc1ccccc1)C(=O)CCS(=O)(=O)c1ccc2c(c1)oc(=O)n2C`, the activity score (negative = inhibition of binding) was -0.201%.

In the case of `O=C(COC(=O)CCOc1ccccc1)Nc1cc(S(=O)(=O)N2CCCCC2)ccc1Cl`, the activity score (negative = inhibition of binding) was -0.682%.

With `CCn1nc(C)c(NC(=O)/C=C/c2ccc(OC)c(COc3ccc(Br)cc3)c2)c1C`, the activity score (negative = inhibition of binding) was -2.54%.

With `c1ccc2c(c1)CCc1snnc1-2`, the activity score (negative = inhibition of binding) was 2.39%.

As to `CN(C)/C=C1/Nc2ccccc2C1=O`, the activity score (negative = inhibition of binding) was -9.39%.

Values taken from PubChem BioAssay AID1832 (Broad Institute, 2009).
